{
  "source": "PubChem BioAssay AID624305",
  "about": "(National Center for Advancing Translational Sciences (NCATS), 2012)",
  "note": "Inconclusive results are not listed. Where a call stands in place of a potency, no number is given. The source made the active and inactive calls. Calls follow the shape of the dose curve; as a rule, active = well fitted activation curve with a large enough effect; inconclusive = small, poorly fitted or top-dose-only effect; inactive = no such curve, though single readings can be large or run the other way. Potency is read from the fitted curve at half-maximal effect.",
  "data": [
    {"assay": "qHTS assay for re-activators of p53 using a Luc reporter: Hit Validation; also: nearly all actives have a fitted effect of over 75% in size", "conditions": "p53-responsive luciferase reporter cells, luminescence, H1299 line expressing heat-sensitive Ala138Val p53; series mostly up to 46.1 µM", "procedure,_shortened": "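Hit confirmation with a 1:5 dilution series, at 37 deg C for 24 hrs, in H1299 cells co-expressing temperature-sensitive p53-A138V and p53-responsive luciferase. Nocodazole served as control; luminescence read after 10 min with detection reagent.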", "values": [
      {"smiles": "CCN1C(=S)SC(=O)C1=C1C=C(C)N(CCO)C(C)=C1", "Potency": "1300 nM (active)"},
      {"smiles": "O=C(N/N=C/C1C(c2ccccc2)C1(Cl)Cl)c1cccc(Cl)c1", "note": "(stereo not drawn)", "Potency": "inactive"},
      {"smiles": "c1ccc(-c2cn3c(n2)SCC3)cc1", "Potency": "9200 nM (active)"},
      {"smiles": "CC(=O)/C=C(\\C)Nc1ccc(-c2cnc(-c3ccccc3)o2)cc1", "Potency": "2590 nM (active)"},
      {"smiles": "O=C(CN1C(=O)COc2ccccc21)Nc1ccc(F)cc1", "Potency": "inactive"},
      {"smiles": "O=C(N/N=C\\c1cccc(Cl)c1)c1n[nH]c2c1CCCC2", "Potency": "4110 nM (active)"},
      {"smiles": "O=C(c1ccc(N2CCN(S(=O)(=O)c3ccccc3)CC2)c([N+](=O)[O-])c1)N1CCOCC1", "Potency": "inactive"},
      {"smiles": "Cc1nc2cc(-c3ccccc3)nn2c(N)c1-c1ccccc1", "Potency": "411 nM (active)"},
      {"smiles": "CC(C)N1C(=O)CN(C2CCCCCC2)C(=O)C1c1ccccc1F", "note": "(stereo not drawn)", "Potency": "inactive"},
      {"smiles": "CCc1ccc(-n2cc(-c3ccc([N+](=O)[O-])cc3)[nH]c2=S)cc1", "Potency": "inactive"},
      {"smiles": "Cc1ccc(S(=O)(=O)NCCOc2nc(N(C)C)nc(N3CCOCC3)n2)cc1", "Potency": "inactive"},
      {"smiles": "Cc1ccc(CSc2nc3ccncc3[nH]2)cc1", "Potency": "inactive"},
      {"smiles": "CCOC(=O)c1cc(-c2ccccc2)sc1NC(=O)CC", "Potency": "inactive"},
      {"smiles": "CCOc1ccc2cc(C#N)c(SCC(=O)OC)nc2c1", "Potency": "2910 nM (active)"},
      {"smiles": "Cc1cc(/C=C2/C(=O)NN(c3ccccc3)C2=O)c(C)n1-c1cccc(O)c1", "Potency": "10300 nM (active)"},
      {"smiles": "CC(C)(C)c1nnc(SCC(=O)c2ccccc2)n(N)c1=O", "Potency": "inactive"},
      {"smiles": "O=C(O)CCCC(=O)NCCc1ccncc1", "Potency": "inactive"},
      {"smiles": "CCc1ccc2c(CN(CC)Cc3nc4ccccc4c(=O)[nH]3)cc(=O)oc2c1", "activation": "-11.9% [at 9.22 µM] (inactive)"},
      {"smiles": "O=C(Nc1ccc(Br)cn1)c1cccc(-c2cc3ccccc3oc2=O)c1", "Potency": "16400 nM (active)"},
      {"smiles": "Cc1ccnc(NC(=S)NC(=O)c2cccs2)c1", "Potency": "82 nM (active)"},
      {"smiles": "CC1CCC(NC(=O)C2CCN(C(=O)Nc3ccccc3)CC2)CC1", "note": "(stereo not drawn)", "Potency": "inactive"},
      {"smiles": "CCc1ccc2[nH]c(=O)c(CN(CCN(CC)CC)C(=O)NC3CCCCC3)cc2c1", "Potency": "inactive"},
      {"smiles": "COCc1[nH]nc2c1C(c1cccc(OC)c1)C(C#N)=C(N)O2", "note": "(stereo not drawn)", "Potency": "inactive"},
      {"smiles": "O=C(NC(=S)Nc1ccccc1Br)C1CCCCC1", "Potency": "20600 nM (active)"},
      {"smiles": "Clc1ccc(Nc2nc(-c3cccs3)cs2)nc1", "Potency": "4110 nM (active)"},
      {"smiles": "O=C(NNC1=C(C(=O)C(F)(F)F)CCC1)c1cccc(O)c1", "Potency": "inactive"},
      {"smiles": "COc1ccc(C2/C(=C(/O)c3ccc(C)cc3)C(=O)C(=O)N2CCCN2CCOCC2)cc1", "note": "(stereo not drawn)", "Potency": "inactive"},
      {"smiles": "c1ccc(-c2csc(Nc3ncccn3)n2)cc1", "Potency": "2310 nM (active)"},
      {"smiles": "COc1cc(C(=O)NCC(=O)Nc2c(C)cccc2C)ccc1OCc1ccccc1", "Potency": "inactive"},
      {"smiles": "Cc1c(C(=O)OC2CCC(C)CC2)[nH]c2c1C(=O)CCC2", "note": "(stereo not drawn)", "Potency": "1160 nM (active)"},
      {"smiles": "CCc1ccc(N=c2c([N+](=O)[O-])nn(-c3ccccc3)n2O)cc1", "Potency": "9200 nM (active)"},
      {"smiles": "C/C(=N\\NC(=O)c1ccccc1)c1ccc(NC(=O)c2cccs2)cc1", "Potency": "inactive"},
      {"smiles": "COc1ccc2c(=O)c(-c3nc(C)cs3)coc2c1", "Potency": "2060 nM (active)"},
      {"smiles": "CCc1ccc(OCC(=O)NC(NC(=S)Nc2ccccc2C)C(Cl)(Cl)Cl)cc1", "note": "(stereo not drawn)", "Potency": "inactive"},
      {"smiles": "N#CC(c1ccccc1)C1CCN(Cc2ccccc2)CC1", "note": "(stereo not drawn)", "Potency": "inactive"},
      {"smiles": "O=C(CNc1ccccc1)N/N=C/c1c[nH]c2ccccc12", "Potency": "inactive"},
      {"smiles": "Cc1nc(NCCc2ccccc2)c2nnn(Cc3ccccc3Cl)c2n1", "Potency": "inactive"},
      {"smiles": "COC(=O)Cc1n[nH]c(=S)[nH]c1=O", "Potency": "inactive"}
    ]}
  ]
}
